From PubChem
Shown are actives, neighbours in structure and some others; about 4.3% of the full set was active somewhere.
esBAF inh: blocks esBAF chromatin remodeling in mouse ES cells; Bmi1-luciferase knock-in reporter, 24 h; 100% = twice the neutral-well signal; reporter increase, % at 12.5 µM; 350,000 compounds, 2% hits; in the data active means activation above about 40%;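 further: 0% = median of the plate's neutral control wells and 100% = double that signal; a rise in the Bmi1 reporter signal indicates esBAF inhibition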
FGF22 binding-1: FGF22 (human) thermal shift binding; Q9HCT0; recombinant FGF22 thermal shift, SYPRO orange fluorescence; percent of sucrose octasulfate shift, DMSO zero; activity (Tm shift, normalised), % at 9.99 µM; 340,000 compounds, 1.5% hits;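 active means mean Tm shift, scaled 0 neutral to 100 positive control, at about 1.3% or above, every replicate too, limit read from the data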
AF4-AF9 inh: blocks AF4 peptide binding to human AF9 | P42568 | inhibition, % at 10 µM | 350,000 compounds, 0.47% hits | AlphaScreen, biotin-AF4 peptide binding to FLAG-AF9 | AID 651704;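 active means every replicate reaching a set inhibition limit, whatever the replicate mean, cut at about 25% in these data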;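 further: 0% = plate neutral control median and 100% = total signal loss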
Target sequence (P42568 whole entry, looked up): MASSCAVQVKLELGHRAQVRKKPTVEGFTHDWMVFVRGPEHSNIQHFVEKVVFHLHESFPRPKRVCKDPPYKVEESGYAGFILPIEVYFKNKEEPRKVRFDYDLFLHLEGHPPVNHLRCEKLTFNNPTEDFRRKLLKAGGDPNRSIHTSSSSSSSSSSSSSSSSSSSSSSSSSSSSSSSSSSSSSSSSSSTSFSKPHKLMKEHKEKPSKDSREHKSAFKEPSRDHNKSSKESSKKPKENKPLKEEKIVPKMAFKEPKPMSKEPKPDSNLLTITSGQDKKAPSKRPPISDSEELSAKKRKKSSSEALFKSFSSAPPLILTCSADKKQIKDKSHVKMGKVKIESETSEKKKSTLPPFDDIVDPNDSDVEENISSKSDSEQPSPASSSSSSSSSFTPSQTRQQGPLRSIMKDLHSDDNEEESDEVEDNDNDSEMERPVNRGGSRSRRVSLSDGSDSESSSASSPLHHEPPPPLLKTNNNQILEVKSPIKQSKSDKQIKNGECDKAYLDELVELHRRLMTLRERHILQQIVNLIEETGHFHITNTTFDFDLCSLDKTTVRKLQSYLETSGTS
SMARCA2 activ: SMARCA2 function activation, primary screen | MG213 cells, MMTV-luciferase reporter, dexamethasone, overnight | activation, % at 9.1 µM | 370,000 compounds, 1% hits; in the data active means activation above about 7.8%;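 further: 0% = vehicle wells and 100% = reference activator wells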
Wnt act: Wnt/beta-catenin pathway activation; activation, % at 9.35 µM; 300,000 compounds, 1.2% hits; Wnt/beta-catenin reporter cell assay, activator, plate reader; in the data active means activation above about 30%, passing the limit was not always enough;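 further: 0% = neutral control wells and 100% = positive control wells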
MITF TRPM1 HTS: MITF TRPM1 promoter activation in melanoma cells | AID 588334 | activation, % at 12.5 µM | 300,000 compounds, 0.75% hits | SK-MEL-5 TRPM1-promoter luciferase, 24 h; % of positive control, neutral wells = 0;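 active means mean activation of at least 80% with every replicate also reaching 80%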;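 further: 0% = neutral control wells and 100% = parthenolide positive control wells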
FGF22 binding-2: binders of human FGF22 by thermal shift | shares compounds with FGF22 binding-1 | recombinant FGF22 thermal shift, SYPRO orange fluorescence | thermal shift activity, °C (ΔTm) at 38 µM | 1,000 compounds, 2% hits;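 active means fitted rise in melting shift crosses a set limit at or below the top valid dose tested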
SYPRO no-protein: counter-screen for FGF22 binders: compound-only thermal shift, no protein; shares compounds with FGF22 binding-1; compound-only SYPRO orange thermal shift counter-screen; AC50, µM (series often up to 38 µM); 1,000 compounds, 2% hits; AID 743019;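 active means rising signal whose fitted curve reaches the 0.54 level within the top valid dose, showing a melting point, actives reach about 13 µM in these data; inactive means the rest, including activity in the opposite direction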; further: value is where the raw curve crosses a fixed level and not half-maximal
* = called active by the depositor; ! = not confirmed by another sample; [ ] = remark or other dose.

How did Cc1ccc(C)c(N2CCN(C(=O)C34CC5CC(C3)CC(n3nnc(C)n3)(C5)C4)CC2)c1 do in these assays?
FGF22 binding-1: 16*; AF4-AF9 inh: 5; SMARCA2 activ: -5; Wnt act: -5; MITF TRPM1 HTS: -16; FGF22 binding-2: 0.038; SYPRO no-protein: inactive

How did C[C@H]1CN([C@@H](C)CO)S(=O)(=O)c2ccc(-c3cccc(F)c3)cc2O[C@H]1CN(C)C(=O)Nc1cc(F)ccc1F do in these assays?
esBAF inh: 4; FGF22 binding-1: 1.4*; AF4-AF9 inh: -1; FGF22 binding-2: 0.17; SYPRO no-protein: inactive

What do the screens show for `COc1c(O)ccc(/C=C(\C#N)c2nc3ccccc3[nH]2)c1[N+](=O)[O-]`?
esBAF inh: 32; FGF22 binding-1: 1.4*; AF4-AF9 inh: 11; SMARCA2 activ: 2; MITF TRPM1 HTS: -21; FGF22 binding-2: -0.11; SYPRO no-protein: inactive

Results for Nc1nccc(-c2ccc(-n3cccc3)cc2)n1 ?
esBAF inh: 23; FGF22 binding-1: 2.3*; AF4-AF9 inh: -1; SMARCA2 activ: 0; Wnt act: 23; MITF TRPM1 HTS: 24; FGF22 binding-2: 0.004; SYPRO no-protein: inactive

Results for COc1cc(C)c2c(c1C=O)Oc1c(c(C)c(O)c3c1C(O)OC3=O)OC2=O (stereo not drawn) ?
esBAF inh: -10; FGF22 binding-1: 2.1*; AF4-AF9 inh: -2; SMARCA2 activ: 2; Wnt act: -1; MITF TRPM1 HTS: 1; FGF22 binding-2: 0.067; SYPRO no-protein: inactive

What do the screens show for `CC(C)C#Cc1cnc2c(c1)C(=O)N([C@@H](C)CO)C[C@@H](C)[C@H](CN(C)C(=O)c1cnccn1)O2`?
esBAF inh: 6; FGF22 binding-1: 1.3*; AF4-AF9 inh: -7; FGF22 binding-2: 0.028; SYPRO no-protein: inactive

Results for O=C(C[C@H]1CC[C@@H]2[C@H](COC[C@@H](O)CN2S(=O)(=O)c2ccc(Cl)cc2)O1)NCc1ccncn1 ?
esBAF inh: 2; FGF22 binding-1: 0; AF4-AF9 inh: -3

How did C[C@@H]1CN([C@H](C)CO)C(=O)c2cc(NC(=O)c3ccccc3)ccc2O[C@@H](C)CCCCO[C@H]1CN(C)Cc1ccc(C(F)(F)F)cc1 do in these assays?
esBAF inh: -21; FGF22 binding-1: 0; AF4-AF9 inh: 0

What do the screens show for `COc1ccc2nc(NC(C)=O)sc2c1`?
esBAF inh: 32; SMARCA2 activ: 7; Wnt act: inconclusive; MITF TRPM1 HTS: 39

Results for COc1cc(C(=O)Nc2cccc(-c3nc4cc(C)ccc4o3)c2)cc(OC)c1OC ?
FGF22 binding-1: 0; AF4-AF9 inh: -3; SMARCA2 activ: 1; Wnt act: 8; MITF TRPM1 HTS: 24

Results for CO[C@H]1CN(C)C(=O)c2cc(NC(=O)NC(C)C)ccc2OC[C@H](C)N(Cc2ccccc2)C[C@H]1C ?
esBAF inh: 0; FGF22 binding-1: 0; AF4-AF9 inh: 1

What do the screens show for `C[C@@H]1CN([C@@H](C)CO)C(=O)CCCn2nncc2CO[C@@H]1CN(C)S(=O)(=O)c1ccc(F)cc1`?
esBAF inh: -4; FGF22 binding-1: 1.3*!; AF4-AF9 inh: -3; SMARCA2 activ: -3; Wnt act: 0; FGF22 binding-2: 0.058[42 µM]; SYPRO no-protein: inactive

Results for CC(=O)N1[C@@H]2c3ccc(-c4ccccc4)c(=O)n3C[C@H]1[C@H](CO)[C@H]2C(=O)N1CCCCC1 ?
esBAF inh: 0; FGF22 binding-1: 0; AF4-AF9 inh: 0

What do the screens show for `O=C(N[C@H]1CC[C@H](CCn2cc(C3(O)CCCC3)nn2)O[C@@H]1CO)C1CCCCC1`?
esBAF inh: -10; FGF22 binding-1: 1.8*; AF4-AF9 inh: 0; FGF22 binding-2: 0.027[42 µM]; SYPRO no-protein: inactive

Results for C[C@@H]1CN([C@@H](C)CO)S(=O)(=O)c2ccc(C#CC(C)(C)O)cc2O[C@H]1CN(C)CC1CCCC1 ?
esBAF inh: -9; FGF22 binding-1: 0; AF4-AF9 inh: 2

How did CCn1c2ccccc2c2cc(NC(C)=O)ccc21 do in these assays?
esBAF inh: -1; SMARCA2 activ: 7; MITF TRPM1 HTS: -4

What do the screens show for `COc1ccc2c3c(n(C)c2c1)[C@@H](CO)N(C(=O)c1ccncc1)CC31CN(CC2CC2)C1`?
FGF22 binding-1: 0; AF4-AF9 inh: 6

How did COCc1nc2oc3ccc(F)cc3c(=O)c2cc1C(=O)OC do in these assays?
esBAF inh: 33; FGF22 binding-1: 0; AF4-AF9 inh: 1; SMARCA2 activ: 1; Wnt act: 5

What do the screens show for `Cc1ccccc1-c1ccccc1[C@H]1[C@@H](CO)N(C(=O)c2ccccc2)[C@H]1C#N`?
FGF22 binding-1: 1.7*; AF4-AF9 inh: -9; FGF22 binding-2: 0.13[42 µM]; SYPRO no-protein: inactive

What do the screens show for `CCS(=O)(=O)N[C@@H]1CC[C@H](CC(=O)Nc2ccc(-c3ccccc3)cc2)O[C@@H]1CO`?
esBAF inh: 3; FGF22 binding-1: 1.2*; AF4-AF9 inh: -13; FGF22 binding-2: 0.14[35 µM]; SYPRO no-protein: inactive

Results for COc1ccc(NC(=O)c2c(F)c(F)c(F)c(F)c2F)cc1Cl ?
esBAF inh: -3; SMARCA2 activ: -3; MITF TRPM1 HTS: -1

What do the screens show for `CO[C@@H](CN(C)S(=O)(=O)c1cn(C)cn1)[C@H](C)CN(C(=O)Nc1ccc(C(F)(F)F)cc1)[C@@H](C)CO`?
esBAF inh: -4; FGF22 binding-1: 0; AF4-AF9 inh: -1

How did CN1C(=O)c2cc(NC(=O)c3cccc(F)c3)ccc2OC[C@H]2O[C@@H](CC(=O)NCc3ccccc3)CC[C@H]21 do in these assays?
esBAF inh: 6; FGF22 binding-1: 1.7*; FGF22 binding-2: -0.023[42 µM]; SYPRO no-protein: inactive

How did CCOC(=O)Cc1nc2ccccc2[nH]1 do in these assays?
esBAF inh: 10; SMARCA2 activ: -4; MITF TRPM1 HTS: -13
